We go through 17 compounds from PubChem BioAssay (Tox21).

Experiment [1] is described as follows: A CellTox Green Cytotoxicity Assay to monitor cytotoxicity in HEK293 cells - 40 hour (AID 1224871). Further: nearly all actives have a fitted effect of over 45% in size. In outline: (§1)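 HEK293 cells, 600/well, were preincubated 5 hours and then exposed to compounds at 37 C for up to 40 hours. A cell-impermeant cyanine dye staining dead-cell DNA was read by fluorescence at 0, 8, 16, 24, 32 and 40 h time points.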
Experiment [2] in a line: qHTS RealTime-Glo MT Cell Viability Assay in HEK293 cells - 16 hour (AID 1224872). Further: nearly all actives have a fitted effect of over 50% in size. A digest of the protocol:
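Assay medium contained NanoLuc luciferase plus cell-permeant prosubstrate, added with HEK293 cells at 600 cells/well. After 5 h at 37 C/5% CO2 compounds were added; plates stayed at 37 C for 40 h with serial luminescence reads.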
On the technique in general: Quantitative high-throughput screening tests each substance at several concentrations.

Experiment [3] is described as follows: qHTS RealTime-Glo MT Cell Viability Assay in HepG2 cells - 8 hour (AID 1224873). Further: nearly all actives have a fitted effect of over 55% in size. A digest of the protocol:
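HepG2 cells mixed with RealTime-Glo MT reagents (NanoLuc plus cell-permeant prosubstrate) were seeded at 600 cells/well, incubated 5 h at 37 C/5% CO2, then pinned with compounds in DMSO; nonlytic luminescence tracked viability during 40 h treatment.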

The nature of experiment [4]: qHTS RealTime-Glo MT Cell Viability Assay in HEK293 cells - 40 hour (AID 1224874). Further: nearly all actives have a fitted effect of over 50% in size. The settings on record: RealTime-Glo luminescence; max response: stronger effect = lower value. A digest of the protocol: (§2)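 600 cells/well were plated with the nonlytic NanoLuc/prosubstrate reagent, pre-incubated 5 h, then given 23 nL of compound in DMSO. Incubation at 37 C for 40 h, with luminescence from viable-cell-reduced substrate read repeatedly from 0 h.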

The nature of experiment [5]: A CellTox Green Cytotoxicity Assay to monitor cytotoxicity in HEK293 cells - 24 hour (AID 1224875). Further: nearly all actives have a fitted effect of over 45% in size. In outline: as §1
Experiment [6] is described as follows: qHTS RealTime-Glo MT Cell Viability Assay in HepG2 cells - 32 hour (AID 1224877). Further: nearly all actives have a fitted effect of over 55% in size. A digest of the protocol: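 qHTS, HepG2, 600 cells/well, RealTime-Glo (NanoLuc + prosubstrate) added with cells; 5 h preincubation; DMSO compound addition; 37 C; luminescence at 0/8/16/24/32/40 h.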
A short description of experiment [7]: A CellTox Green Cytotoxicity Assay to monitor cytotoxicity in HepG2 cells - 24 hour (AID 1224878). Further: nearly all actives have a fitted effect of over 45% in size. In outline: (§3)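 HepG2 cells, 600/well, preincubated 5 h with CellTox Green dye, then exposed to Tox21 compounds in DMSO at 37 C for up to 40 h. Dead-cell DNA fluorescence read at the indicated time point.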
Experiment [8] in a line: A CellTox Green Cytotoxicity Assay to monitor cytotoxicity in HepG2 cells - 40 hour (AID 1224879). Further: nearly all actives have a fitted effect of over 40% in size. A digest of the protocol: as §3
Experiment [9] in a line: qHTS RealTime-Glo MT Cell Viability Assay in HEK293 cells - 0 hour (AID 1224880). Further: nearly all actives have a fitted effect of over 45% in size. In outline:
as §2

Experiment [10] in a line: A CellTox Green Cytotoxicity Assay to monitor cytotoxicity in HepG2 cells - 16 hour (AID 1224876). Further: nearly all actives have a fitted effect of over 45% in size. A digest of the protocol:
as §3

SMILES strings stand for the structures. Several values for one entry are separate records, joined by “and”; a condition that tells them apart may be missing. Equal entries are not always repeated. Inconclusive results are not listed. More than one record can exist for a structure, and the calls need not agree. Activity calls are given as the source filed them. The call rests on the fitted dose curve; in most records, active means well fitted curve in the direction sought with a large enough effect in the repeat runs; inconclusive means weak or mixed curves; inactive means no such curve, though single readings can be large; an effect the other way counts as inactive or inconclusive.
On the % scale 0 is the no-effect control and ±100 the full control effect; potency means the concentration at half of the fitted maximal effect.

As for `C=C[C@H]1CN2CC[C@H]1C[C@@H]2[C@@H](O)c1ccnc2ccc(OC)cc12`, the Potency result in experiment [1], in experiment [3], in experiment [5], in experiment [6], in experiment [7] and in experiment [8] was “inactive” throughout. Also, the Potency result in experiment [9] is “inactive”. For the same compound, the results for the Potency in experiment [2] and in [4] were 42.9 µM (active) and 48.2 µM (active), respectively.

`CCCCCCC(C)O` (stereo unspecified): the Potency result in experiment [1], in [2], in experiment [3], in experiment [5], in [10] and in experiment [6] was “inactive” in each case. The Potency entry in [7], in experiment [8] and in [9] was “inactive” each time. The max response in experiment [4] was 1.85% (inactive) and 4.03% (inactive).

As to `Cc1ccc(C(C)(C)C)c(O)c1`, the Potency is 23.8 µM (active) and 24.5 µM (active) in experiment [1]; 23.8 µM (active) and 24.5 µM (active) in experiment [5]; 38.9 µM (active) in experiment [10]; 38.9 µM (active) in experiment [7]; 34.7 µM (active) in experiment [8]. The Potency result in experiment [2], in [3], in [6] and in experiment [9] was “inactive” each time. Moreover, the max response in experiment [4] is -23.8% (inactive) and -20.7% (inactive).

`C/C=C/C(=O)N(CC)c1ccccc1C`: the Potency entry in experiment [1], in experiment [2], in experiment [3], in [5], in [10] and in experiment [6] was “inactive” each time. The Potency result in experiment [7], in experiment [8] and in [9] was “inactive” each time. The max response in experiment [4] is 1.07% (inactive) and 4.13% (inactive).

On to `OC[C@H]1O[C@@H]2O[C@H]3[C@H](O)[C@@H](O)[C@@H](O[C@H]4[C@H](O)[C@@H](O)[C@@H](O[C@H]5[C@H](O)[C@@H](O)[C@@H](O[C@H]6[C@H](O)[C@@H](O)[C@@H](O[C@H]7[C@H](O)[C@@H](O)[C@@H](O[C@H]1[C@H](O)[C@H]2O)O[C@@H]7CO)O[C@@H]6CO)O[C@@H]5CO)O[C@@H]4CO)O[C@@H]3CO`, for which the Potency entry in experiment [1], in experiment [2], in [3], in experiment [5], in [6] and in experiment [7] was “inactive” throughout. The Potency result in experiment [8] and in experiment [9] was “inactive” in each case. Moreover, the max response in experiment [4] is -4.99% (inactive) and 23.3% (inactive).

Take `Cc1ccc(C)c(O)c1`: the Potency result in [1], in [2], in experiment [3], in [5], in experiment [10] and in [6] was “inactive” in each case. The Potency entry in [7], in experiment [8] and in experiment [9] was “inactive” throughout. In [4], the max response was 1.95% (inactive) and 4.96% (inactive).

For the compound `O=C(O)c1ccc(O)cc1`, the Potency entry in experiment [1], in [2], in [3], in [5], in [6] and in experiment [7] was “inactive” each time. The Potency result in experiment [8] and in [9] was “inactive” in each case. The max response in experiment [4] is -0.345% (inactive) and 9.29% (inactive).

Regarding `O=C1OC2(c3ccccc31)c1cc(I)c(O)c(I)c1Oc1c2cc(I)c(O)c1I`, the Potency in [1] is 11.8 µM (active) [middle of 4 runs]; in [2] it was 49.1 µM (active) and inactive; in experiment [3], 39 µM (active); in experiment [4], 49.1 µM (active); in experiment [5], 12 µM (active) [middle of 4 runs]; in experiment [10] it was 11.8 µM (active) [middle of 4 runs]. The Potency in [6] was 39 µM (active) and 24.8 µM (active) and 29.8 µM (active); in [7] it was 13.3 µM (active) [middle of 4 runs]; in experiment [8], 13.3 µM (active) [middle of 4 runs]; in experiment [9], 5.56 µM (active) [middle of 4 runs]. For the same compound, the max response in [4] is -20.2% (inactive).

Take `Nc1ccc2c(O)cc(S(=O)(=O)O)cc2c1`: the Potency result in [1], in experiment [2], in experiment [3], in [5], in experiment [10] and in [6] was “inactive” in each case. Besides, the Potency result in experiment [7], in experiment [8] and in experiment [9] was “inactive” throughout. Moreover, the Potency in experiment [4] is 6.17 µM (active).

In the case of `CC/C=C\C/C=C\C/C=C\CCCCCCCC(=O)O`, the Potency result in experiment [1], in [2], in experiment [3], in experiment [5], in experiment [10] and in experiment [6] was “inactive” in each case. For the same compound, the Potency entry in experiment [7], in experiment [8] and in experiment [9] was “inactive” throughout. Moreover, the max response in experiment [4] was -5.49% (inactive) and 15.2% (inactive).

On to `C[N+](C)(C)CCO`, for which the Potency result in experiment [1], in experiment [2], in experiment [3], in experiment [5], in [10] and in experiment [6] was “inactive” throughout. Besides, the Potency result in [7], in experiment [8] and in experiment [9] was “inactive” in each case. Further, the max response in [4] is 15.9% (inactive) and 6.06% (inactive).

Turning to `Nc1cc(Cl)c(N)c(Cl)c1`, the Potency result in experiment [1], in experiment [2], in experiment [3], in experiment [5], in experiment [6] and in experiment [7] was “inactive” in each case. Further, the Potency entry in experiment [8] and in [9] was “inactive” throughout. For the same compound, in experiment [4], the max response is 25.2% (inactive).

On to `CC(=O)OC(C)C`, for which the Potency entry in experiment [1], in experiment [2], in experiment [3], in [5], in [10] and in experiment [6] was “inactive” in each case. In addition, the Potency result in experiment [7], in experiment [8] and in experiment [9] was “inactive” each time. Besides, the max response in [4] is -9.76% (inactive) and -7.44% (inactive).

Take `C=CC(C)(O)CCC=C(C)C` (stereo unspecified): the Potency result in experiment [1], in experiment [2], in [3], in experiment [5], in experiment [10] and in experiment [6] was “inactive” throughout. The Potency result in [7], in experiment [8] and in experiment [9] was “inactive” in each case. Also, in [4], the max response is 3.03% (inactive) and 9.35% (inactive).

Take `C=CCOC(=O)C(=C)C`: the Potency result in [1], in [2], in experiment [3], in experiment [5], in experiment [10] and in [6] was “inactive” throughout. The Potency result in experiment [7], in [8] and in experiment [9] was “inactive” throughout. Besides, the max response in experiment [4] was 2.76% (inactive) and 2.11% (inactive).

With `c1ccc2c(c1)ccc1ncccc12`, the Potency entry in [1], in experiment [2], in experiment [3], in experiment [5], in experiment [10] and in experiment [6] was “inactive” each time. Also, the Potency entry in [7], in experiment [8] and in [9] was “inactive” in each case. In [4], the max response was -12% (inactive) and -17.1% (inactive).

`Nc1ccc2c(c1)C(=O)c1ccccc1C2=O`: the Potency in [1] is 30.3 µM (active) and inactive. The Potency result in [2], in experiment [3], in [5], in experiment [6], in experiment [7] and in experiment [8] was “inactive” in each case. In addition, the Potency entry in experiment [9] was “inactive”. For the same compound, the max response in experiment [4] was -23.1% (inactive) and -12.6% (inactive).
